Among the test systems are MOLT-4 leukemia; SR leukemia; RPMI-8226 leukemia; OVCAR-8 ovarian; OVCAR-5 ovarian; OVCAR-4 ovarian; SK-OV-3 ovarian; IGROV1 ovarian; OVCAR-3 ovarian; HS 578T breast; NCI/ADR-RES ovarian; T-47D breast; BT-549 breast; MDA-MB-435 melanoma; SW-620 colon; MCF7 breast; HCT-116 colon; HCC-2998 colon; KM12 colon.
What all share (assay): NCI-60 one-dose screen, 48 h (100 = growth as untreated, 0 = no growth, -100 = all killed)
What all share (conditions): 10 µM unless noted

Structures are written as SMILES. “And” between values parts separate entries of the source, which are not always exact repeats. Equal values may be shown once. This is part of a sample that, as a whole, favours compounds with a hit. Of some 83,000 tested, about 20% had one in any assay.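 How to read the values: 0–100, growth inhibition (40 = 60% inhibited); 0, no net growth; -100 to 0, cell death (-40 = 40% of starting cells died; -100 = all dead).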 Some compounds were tested as several samples or in several runs, with calls that do not always agree. The source made the active and inactive calls. Rule for the calls: active = growth percent below 10; inactive = the rest.

Turning to `O=C1NC(=O)C(=Cc2ccccc2)C(=O)N1`, the growth is 81.5% (inactive) and 109% (inactive) in the assay with MOLT-4 leukemia; 89.7% (inactive) and 107% (inactive) in the assay on SR leukemia; 112% (inactive) and 110% (inactive) in the assay on RPMI-8226 leukemia; 104% (inactive) in the assay on OVCAR-8 ovarian; 108% (inactive) in the assay on OVCAR-5 ovarian; 109% (inactive) and 112% (inactive) in the assay with OVCAR-4 ovarian. The growth in the assay on SK-OV-3 ovarian was 106% (inactive) and 107% (inactive); in the assay on IGROV1 ovarian, 92.5% (inactive) and 104% (inactive); with OVCAR-3 ovarian, 102% (inactive) and 111% (inactive); with HS 578T breast, 119% (inactive) and 103% (inactive); in the assay with NCI/ADR-RES ovarian, 100% (inactive) and 103% (inactive); in the assay with T-47D breast, 94.8% (inactive) and 105% (inactive). The growth with BT-549 breast is 106% (inactive) and 116% (inactive); in the assay with MDA-MB-435 melanoma, 113% (inactive) and 104% (inactive); in the assay with SW-620 colon, 103% (inactive) and 105% (inactive); in the assay with MCF7 breast it was 145% (inactive) and 102% (inactive); with HCT-116 colon it was 94% (inactive) and 102% (inactive); in the assay on HCC-2998 colon, 99.6% (inactive) and 117% (inactive). For the same molecule, the growth in the assay on KM12 colon is 114% (inactive) and 108% (inactive).
Consider `CC(=O)Cc1ccc2c(c1)OCO2`, for which the growth is 121% (inactive) in the assay on MOLT-4 leukemia; 122% (inactive) in the assay on SR leukemia; 113% (inactive) in the assay with RPMI-8226 leukemia; 96.6% (inactive) in the assay with OVCAR-8 ovarian; 94% (inactive) with OVCAR-5 ovarian; 135% (inactive) in the assay on OVCAR-4 ovarian. Besides, the growth in the assay with SK-OV-3 ovarian was 107% (inactive); in the assay with IGROV1 ovarian it was 111% (inactive); in the assay on OVCAR-3 ovarian it was 110% (inactive); with HS 578T breast, 111% (inactive); in the assay with NCI/ADR-RES ovarian, 103% (inactive); with T-47D breast, 103% (inactive). The growth in the assay with BT-549 breast was 106% (inactive); in the assay with MDA-MB-435 melanoma, 105% (inactive); in the assay with SW-620 colon, 110% (inactive); in the assay on MCF7 breast, 115% (inactive); with HCT-116 colon it was 102% (inactive); in the assay on HCC-2998 colon, 102% (inactive). Moreover, the growth with KM12 colon was 96.1% (inactive).
For the molecule `CCC1(CCSC#N)C(=O)NC(=O)NC1=O`, the growth is 85.1% (inactive) in the assay on MOLT-4 leukemia; 88.8% (inactive) with SR leukemia; 106% (inactive) in the assay on RPMI-8226 leukemia; 102% (inactive) in the assay on OVCAR-8 ovarian; 109% (inactive) in the assay on OVCAR-5 ovarian; 91.4% (inactive) in the assay on OVCAR-4 ovarian. For the same molecule, the growth with SK-OV-3 ovarian was 98.4% (inactive); in the assay with IGROV1 ovarian it was 104% (inactive); in the assay on OVCAR-3 ovarian, 105% (inactive); in the assay on HS 578T breast it was 106% (inactive); in the assay on NCI/ADR-RES ovarian, 104% (inactive); in the assay on T-47D breast, 78.4% (inactive). The growth in the assay with BT-549 breast is 95.3% (inactive); in the assay on MDA-MB-435 melanoma, 106% (inactive); in the assay with SW-620 colon, 106% (inactive); in the assay on MCF7 breast it was 91.2% (inactive); in the assay on HCT-116 colon it was 94.1% (inactive); in the assay with HCC-2998 colon it was 98.2% (inactive). Further, the growth with KM12 colon is 104% (inactive).
As for `CC1=C(C)C(=O)O[C@@H]([C@](C)(O)[C@]2(O)CC[C@@]3(O)[C@@H]4C[C@H]5O[C@]56CC=CC(=O)[C@]6(C)[C@H]4CC[C@]23C)C1`, the growth in the assay on MOLT-4 leukemia was -12.7% (active); in the assay with SR leukemia, -23.5% (active); with RPMI-8226 leukemia, -19.2% (active); in the assay on OVCAR-8 ovarian it was -7.94% (active); with OVCAR-5 ovarian, 21.7% (inactive); in the assay on OVCAR-4 ovarian, 7.99% (active). Further, the growth in the assay on SK-OV-3 ovarian was -19% (active); in the assay on IGROV1 ovarian, -36.7% (active); with OVCAR-3 ovarian, -59.6% (active); in the assay with HS 578T breast, 9.59% (active); in the assay with NCI/ADR-RES ovarian, 42.6% (inactive); in the assay with T-47D breast it was 0.829% (active). For the same molecule, the growth in the assay with BT-549 breast was -24.4% (active); in the assay on MDA-MB-435 melanoma it was 3.13% (active); in the assay with SW-620 colon, -37% (active); in the assay with MCF7 breast, -16.3% (active); in the assay with HCT-116 colon it was -4.21% (active); in the assay on KM12 colon, -24.2% (active).
For `CO[C@H]1[C@H](O[C@@H]2C[C@@H]3C/C=C/C(=O)O[C@@H](CO)C[C@H](O)[C@@H]4C[C@H](C)[C@H](C/C=C\C=C\[C@H](C)C[C@H](C2)O3)O4)O[C@@H](C)[C@H](O)[C@H]1O`, the growth with MOLT-4 leukemia is 43.8% (inactive); with SR leukemia, 85.2% (inactive); with RPMI-8226 leukemia it was 28.1% (inactive); with OVCAR-8 ovarian, 42.6% (inactive); with OVCAR-5 ovarian, 71.2% (inactive); in the assay on OVCAR-4 ovarian, 30.1% (inactive). In addition, the growth with SK-OV-3 ovarian is 54% (inactive); in the assay with IGROV1 ovarian it was 71% (inactive); in the assay on OVCAR-3 ovarian, 60.2% (inactive); in the assay on HS 578T breast, 95.1% (inactive); in the assay with NCI/ADR-RES ovarian, 55.8% (inactive); in the assay on T-47D breast it was 20.8% (inactive). Further, the growth was 53.9% (inactive) in the assay with BT-549 breast; 64.3% (inactive) with MDA-MB-435 melanoma; 76.6% (inactive) with SW-620 colon; 57% (inactive) in the assay on HCT-116 colon; 53.6% (inactive) with HCC-2998 colon; 68.1% (inactive) in the assay on KM12 colon.
For the molecule `CCCCCCCCCCCCCCCCCCn1cc[n+](C)c1`, the growth in the assay with MOLT-4 leukemia was 16.8% (inactive) and 9.25% (active); in the assay with SR leukemia, 4.33% (active) and 19% (inactive); in the assay on RPMI-8226 leukemia, 93.8% (inactive) and 75.6% (inactive); with OVCAR-8 ovarian, -20.2% (active) and -37.4% (active); with OVCAR-5 ovarian it was -61.5% (active) and -59.7% (active); with OVCAR-4 ovarian it was -19.3% (active) and -13.3% (active). Further, the growth was 4.83% (active) and -9.16% (active) in the assay with SK-OV-3 ovarian; -43.9% (active) and -43.1% (active) in the assay on IGROV1 ovarian; -48.7% (active) and -56.3% (active) in the assay on OVCAR-3 ovarian; -26.1% (active) and -37% (active) in the assay on HS 578T breast; 20.9% (inactive) and -7.98% (active) in the assay with NCI/ADR-RES ovarian; 35.9% (inactive) and 17% (inactive) in the assay with T-47D breast. For the same molecule, the growth in the assay with BT-549 breast was -55.6% (active) and -55% (active); in the assay with MDA-MB-435 melanoma it was -56.4% (active) and -70.8% (active); in the assay with SW-620 colon, -45.2% (active) and -38.1% (active); in the assay with MCF7 breast it was -33.8% (active) and 6.12% (active); in the assay on HCT-116 colon, -18.2% (active) and -51.5% (active); in the assay on KM12 colon it was -47.8% (active) and -61.9% (active).
Consider `Cc1ccc(P(=O)(O)O)cc1`, for which the growth in the assay on MOLT-4 leukemia was 116% (inactive); with SR leukemia, 97.9% (inactive); with RPMI-8226 leukemia, 112% (inactive); with OVCAR-8 ovarian it was 110% (inactive); with OVCAR-5 ovarian, 114% (inactive); in the assay with OVCAR-4 ovarian, 101% (inactive). Also, the growth was 128% (inactive) in the assay on SK-OV-3 ovarian; 111% (inactive) with IGROV1 ovarian; 118% (inactive) in the assay with OVCAR-3 ovarian; 97.7% (inactive) in the assay on HS 578T breast; 106% (inactive) in the assay with NCI/ADR-RES ovarian; 98.8% (inactive) in the assay with T-47D breast. For the same molecule, the growth with BT-549 breast is 122% (inactive); with MDA-MB-435 melanoma, 107% (inactive); in the assay on SW-620 colon, 105% (inactive); with MCF7 breast it was 98.6% (inactive); in the assay on HCT-116 colon it was 104% (inactive); in the assay on KM12 colon it was 104% (inactive).

The values above are taken from PubChem BioAssay (NCI).
